# According to PubChem BioAssay (NCATS):
# Records with an inconclusive call do not appear. Where a call stands in place of a potency, no number is given. Activity calls are given as the source filed them. The call rests on the fitted dose curve; in most records, active means well fitted curve in the direction sought with a large enough effect; inconclusive means small, poorly fitted or top-dose-only effect, or another doubt; inactive means no such curve, though single readings can be large; an effect the other way counts as inactive or inconclusive.
# How the values were obtained:
# [1] = Validation qHTS assay for inhibitors of Activation Induced Cytidine Deaminase (AID): UDG Counterscreen signal (AID 1347427)
# In short: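 Fluorescence at 560 nm excitation, 665 nm emission reports UDG signal after 250 mM NaOH (2x) addition and 30 min. Enzymes (AID 1 uM, UDG 2 U/mL, at 4/3x) preincubated 10 min with compound, then 4 h with 4x 250 nM DJC20/DJC23 substrate at room temperature.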
# [2] = Primary qHTS for inhibitors of La Crosse Virus (LACV) - induced cell death in SH-SY5Y cells (AID 1508616);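 further: top concentration of the series differs between compounds; higher means more rescue of cells from virus-induced death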
# In short: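 Cytopathicity rescue screen: compounds pinned onto SH-SY5Y cells, which are then infected with LACV (MOI 0.01) and held 6 days at 37C. Percent activity is scaled between infected DMSO control and uninfected DMSO control.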
# [3] = biological target: Calcium and integrin-binding protein 1 (Homo sapiens) (UniProt Q99828); assay: Primary qHTS for Identification of Calcium Integrin Binding Protein 1 (CIB1) Competitor (AID 1508620);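 further: GST tagged CIB1 binding a fluorescein labelled alphaIIb integrin peptide tracer; top concentration of the series differs between compounds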
# Chain of Calcium and integrin-binding protein 1 (Homo sapiens) (Q99828 whole entry, looked up): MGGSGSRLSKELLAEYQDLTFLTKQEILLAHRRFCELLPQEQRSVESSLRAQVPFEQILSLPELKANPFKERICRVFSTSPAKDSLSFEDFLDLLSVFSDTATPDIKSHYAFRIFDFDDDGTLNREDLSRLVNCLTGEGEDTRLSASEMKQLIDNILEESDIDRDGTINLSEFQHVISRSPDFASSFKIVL
# In short: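 Fluorescence polarization competition: CIB1-GST (1 uM final) preincubated with compound 15 min at room temperature, then FITC-labeled alphaIIb peptide (100 nM final) added for another 15 min. Polarization read at Ex 480/Em 540.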
# [4] = biological target: Calcium and integrin-binding protein 1 (Homo sapiens) (UniProt Q99828); assay: Validation qHTS for Identification of Calcium Integrin Binding protein 1 (CIB1) Competitor (AID 1508618)
# In short: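 Displacement of FITC-alphaIIb peptide (100 nM) from CIB1-GST (1 uM) is monitored by polarization in quantitative HTS format; buffer carries 5 mM CaCl2 and 125 mM NaCl at pH 7.4, incubations are at room temperature.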
# [5] = Primary qHTS for small molecule stabilizers of the endoplasmic reticulum resident proteome: Secreted ER Calcium Modulated Protein (SERCaMP) assay (AID 1508630)
# In short: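 The SH-SY5Y reporter protocol was run at 3 concentrations up to 38.3 uM (primary) or 11 concentrations (follow-up): 16 h compound, 100 nM thapsigargin for 4 h, then extracellular luciferase luminescence.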
# [6] = biological target: Single-stranded DNA cytosine deaminase (Homo sapiens) (UniProt Q9GZX7); assay: Validation qHTS assay for inhibitors of Activation Induced Cytidine Deaminase (AID): AID signal (AID 1347429)
# Chain of Single-stranded DNA cytosine deaminase (Homo sapiens) (Q9GZX7 whole entry, looked up): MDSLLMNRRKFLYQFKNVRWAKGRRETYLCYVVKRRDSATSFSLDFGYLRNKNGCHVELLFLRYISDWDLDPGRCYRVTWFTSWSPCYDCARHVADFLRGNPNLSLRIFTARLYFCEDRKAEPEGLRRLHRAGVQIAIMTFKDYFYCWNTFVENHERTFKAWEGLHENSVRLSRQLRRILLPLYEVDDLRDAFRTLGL
# In short: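 AID+UDG coupled FRET deamination; cpds up to 114 uM final; DJC20/DJC23 substrate, 4 hr RT; NaOH stop, 30 min RT; read Ex 540/Em 590.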
compound,measurement,setting,value
Cc1ccc(C(=O)O[C@H](C(=O)O)[C@@H](OC(=O)c2ccc(C)cc2)C(=O)O)cc1 (tested in a mixture with another compound),Potency,[1],inactive
same,Potency,[2],inactive
Cc1onc(-c2c(F)cccc2Cl)c1C(=O)N[C@@H]1C(=O)N2[C@@H]1SC(C)(C)[C@@H]2C(=O)O,Potency,[3],inactive
CN1CCc2cc(O)c(O)cc2C(c2ccccc2)C1 (centres undefined),Potency,[1],inactive
same,Potency,[2],inactive
CC1(C)S[C@@H]2[C@H](NC(=O)[C@H](N)c3ccc(O)cc3)C(=O)N2[C@H]1C(=O)O,Potency,[3],inactive
CC(C)Cc1ccc([C@H](C)C(=O)O)cc1,Potency,[2],inactive
CN1[C@@H]2CC[C@H]1CC(OC(c1ccccc1)c1ccccc1)C2 (some centres undefined),Potency,[3],inactive
COC(=O)[C@H]1[C@H]2C[C@@H]3c4[nH]c5cc(OC)ccc5c4CCN3C[C@H]2C[C@@H](OC(=O)/C=C/c2cc(OC)c(OC)c(OC)c2)[C@@H]1OC,Potency,[3],inactive
COc1ccc(/C=C/c2nc(NCCCN(C)C)c3ccccc3n2)cc1,outcome,[4],inactive
CC1(C)[C@@H](O[C@H]2O[C@H](C(=O)O)[C@@H](O)[C@H](O)[C@H]2O[C@@H]2O[C@H](C(=O)O)[C@@H](O)[C@H](O)[C@H]2O)CC[C@]2(C)[C@H]3C(=O)C=C4[C@@H]5C[C@@](C)(C(=O)O)CC[C@]5(C)CC[C@@]4(C)[C@]3(C)CC[C@@H]12,Potency,[3],inactive
Cc1nc2sccn2c(=O)c1CCN1CCC(=C(c2ccccc2)c2ccc(F)cc2)CC1,Potency,[1],inactive
same,Potency,[2],inactive
CCCCCC(O)c1cccc(OCc2ccc3ccccc3n2)c1 (centres undefined),Potency,[1],inactive
same,Potency,[2],inactive
O=C(O)[C@@H]1C[C@@H](C(=O)O)N1,Potency,[1],inactive
same,Potency,[2],inactive
same,Potency,[5],inactive
C[C@H](O)[C@H](O)[C@H]1CNc2nc(N)[nH]c(=O)c2N1,Potency,[3],inactive
Cc1cc2c(cc1Cl)N(C(=O)Nc1ccc(Oc3cccnc3C)nc1)CC2,Potency,[1],inactive
same,Potency,[2],inactive
same,outcome,[4],inactive
C#CCN1C(C)=C(C(=O)OC)C(c2cccc([N+](=O)[O-])c2)C(C(=O)OCC)=C1C (centres undefined),Potency,[1],inactive
same,Potency,[2],inactive
same,Potency,[5],inactive
CCCC1(C)C(C#N)(C#N)C1(C#N)C#N,Potency,[1],inactive
same,Potency,[6],inactive
same,Potency,[5],inactive
COc1ccccc1N1CCN(CCCCNS(=O)(=O)c2cccc3c(N(C)C)cccc23)CC1,Potency,[1],inactive
same,Potency,[2],inactive
CC1(C)C[C@@H]1C(=O)N/C(=C\CCCCSC[C@H](N)C(=O)O)C(=O)O,Potency,[5],inactive
O=C(O)CC1CC(c2ccccc2)=NO1 (centres undefined),Potency,[1],inactive
same,Potency,[2],inactive
same,Potency,[3],inactive
same,Potency,[5],inactive
O=C1O/C(=C/Br)CCC1c1cccc2ccccc12 (centres undefined),Potency,[1],inactive
same,Potency,[6],inactive
same,Potency,[5],inactive
COc1cc(OC)cc(-c2cc3cnc(N)nc3nc2NC(=O)NC(C)(C)C)c1,outcome,[4],inactive
